Assay outcomes from PubChem BioAssay.
TSHR antag = antagonists of human thyroid stimulating hormone receptor; P16473; TSHR-expressing cells, TSH-stimulated cAMP HTRF, 2 h; active compounds read low; activity change, negative = inhibition, % at 11.5 µM; 330,000 tested, 0.2% active;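 active = activity change below a set negative limit, meaning inhibition stronger than a set level, cut at about -70% in these data; inconclusive = activity change between two set negative limits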; note: % is set by controls: 0 for no effect and ±100 for the full control effect
Target sequence (P16473 whole entry, looked up): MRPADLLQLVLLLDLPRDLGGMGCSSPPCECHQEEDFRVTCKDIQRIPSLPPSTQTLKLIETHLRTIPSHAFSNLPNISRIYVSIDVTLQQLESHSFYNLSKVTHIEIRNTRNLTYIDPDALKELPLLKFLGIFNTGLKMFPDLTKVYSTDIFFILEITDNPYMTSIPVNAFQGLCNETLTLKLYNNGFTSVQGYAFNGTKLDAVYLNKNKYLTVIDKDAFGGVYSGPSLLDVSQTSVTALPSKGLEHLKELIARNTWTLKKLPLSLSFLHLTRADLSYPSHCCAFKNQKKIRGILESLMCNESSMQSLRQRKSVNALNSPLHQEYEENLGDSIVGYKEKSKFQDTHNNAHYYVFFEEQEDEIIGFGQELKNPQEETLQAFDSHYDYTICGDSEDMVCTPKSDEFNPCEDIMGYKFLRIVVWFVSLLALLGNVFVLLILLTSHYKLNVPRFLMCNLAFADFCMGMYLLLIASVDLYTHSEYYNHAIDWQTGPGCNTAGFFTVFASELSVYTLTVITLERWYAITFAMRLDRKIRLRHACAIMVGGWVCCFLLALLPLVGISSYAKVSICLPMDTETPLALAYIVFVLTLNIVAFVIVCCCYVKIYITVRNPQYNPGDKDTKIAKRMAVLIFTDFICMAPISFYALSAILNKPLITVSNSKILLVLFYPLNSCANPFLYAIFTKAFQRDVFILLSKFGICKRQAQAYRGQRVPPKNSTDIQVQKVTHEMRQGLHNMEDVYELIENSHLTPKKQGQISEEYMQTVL
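TSHR-expressing cells, 200/well, pre-treated with compound, then stimulated with EC80 TSH (4nM final) for 2 hours at 37 deg C. cAMP measured by competitive HTRF: anti-cAMP cryptate antibody in lysis buffer plus cAMP-d2, read after 30 minutes at room temperature.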
RXFP1 antag = RXFP1 (human) relaxin receptor antagonism. Q9HBX9. HEK293-RXFP1, relaxin-stimulated cAMP HTRF, 30 min; active compounds read low. activity change, negative = inhibition, % at 57.5 µM. 350,000 tested, 0.59% active;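 active = activity change of -60% or lower, but not beyond a set lower limit; inconclusive = change between -60% and -40%, or beyond the set limit; inactive = change above -40%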; note: % is set by controls: 0 for no effect and ±100 for the full control effect
gsp antagonist = antagonizes gsp, the McCune-Albright syndrome mutation; gsp-mutant cells, cAMP HTRF, 30 min; Potency, µM (highest dose often 76.9 µM), without a hit: top-dose activity change, negative = inhibition, most hits filed as inhibitors; 340,000 tested, 0.4% active; calls by dose curve; cell line not stated here;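 note: intracellular cAMP measured with PDE inhibitor Ro 20-1724 present during compound exposure; potency is the fitted concentration of half-maximal effect; % is set by controls: 0 for no effect and ±100 for the full control effect; nearly all actives have a fitted effect of over 65% in size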
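HTRF cAMP measurement after 30 min RT detection following 30 min, 37C compound treatment alongside […] (added as 300 uM solution) in G418-selected cells seeded at 2000/well and grown 16–24 h.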
RXFP1 agonist = activates the human relaxin receptor RXFP1; Q9HBX9; HEK293T-RXFP1 cAMP TR-FRET, 30 min; response scale: percent of porcine relaxin response, buffer zero; Potency, µM (series often up to 57.5 µM), for inactives: at the highest dose activation, actives largely listed as activators; 370,000 tested, 0.3% active; active = well fitted activation curve with a large enough effect; inconclusive = small, poorly fitted or top-dose-only effect; note: potency is the fitted concentration of half-maximal effect; % is set by controls: 0 for no effect and ±100 for the full control effect; nearly all actives have a fitted effect of over 60% in size
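HEK293 cells stably expressing RXFP1, treated 30 min at 37C with compounds plus PDE4 inhibitor Ro 20174; cAMP measured by HTRF TR-FRET. Normalized to buffer and 29 nM porcine relaxin; EC50 by Hill fit.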
gsp ag = activates gsp, the McCune-Albright syndrome mutation; Potency, µM (highest dose often 76.9 µM), for the others: at the highest dose activation (cAMP increase), hits mostly activators; 340,000 tested, 0.13% active; gsp mutant cells, cAMP HTRF, 30 min; active = well fitted activation curve with a large enough effect; inconclusive = small, poorly fitted or top-dose-only effect, or another doubt; inactive = no such curve, though single readings can be large or run the other way; cell line not stated here;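 note: phosphodiesterase inhibitor Ro 20-1724 added with compounds to block cAMP breakdown; potency is the fitted concentration of half-maximal effect; nearly all actives have a fitted effect of over 60% in size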
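Cells stably selected in G418 were plated at 2000/well, grown 16-24 hr, then given compounds in DMSO with the PDE inhibitor […] (300 uM solution added) for 30 min at 37C; cAMP was read by HTRF.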
An asterisk follows results filed as active; ? = inconclusive; · = no result shown; [ ] = remark or other dose. Only some compounds are listed: those with a hit (about 1% of all), similar ones and a draw of the others.

SMILES	TSHR antag	RXFP1 antag	gsp antagonist	RXFP1 agonist	gsp ag
Cc1ccc2nc(N/C(=N/S(=O)(=O)c3ccc(F)cc3)c3ccccc3)sc2c1	-8.2	9.2	25.1µM*	-1.0%	2.8%
CCOc1cc(C(=O)N(Cc2nc(-c3ccc(C)cc3)no2)C(C)C)cc(OCC)c1OCC	·	·	·	-1.0%	·
Cc1ccc(S(=O)(=O)N2CC=C(c3c(C)n(CC(=O)N4CCCC4)c4ccccc34)CC2)cc1C	·	-9.3	·	0.1%	·
O=C(c1ccccc1F)N1c2nc(-c3ccco3)nn2C2(CCCCC2)[C@@H]2CCCC[C@@H]21	·	-65.5*	·	-1.0%	·
COCCn1ccc2c(OCC(=O)Nc3cc(OC)ccc3OC)cccc2c1=O	-8.9	-5.5	?	0.0%	17.7%
CCCCOc1c(C(=O)Nc2ccccc2)nnn1-c1ccccc1	1.0	-87.0*	·	1.2%	-31.4%[15.4 µM]
COc1ccc(OCC(=O)NNc2c3ccccc3nc3ccccc23)cc1	-19.7	-37.5	31.6µM*	-1.3%	-9.6%
O=C1/C(=C/c2ccncc2)Oc2cc(OS(=O)(=O)c3ccccc3)ccc21	17.9	-82.4*	-9.1%	-0.2%	-1.2%
N=c1oc2cc(O)ccc2cc1C(=O)Nc1ccc(Cl)cc1	-30.3	0.3	39.8µM*	3.9%	?
COc1ccc(NC(=O)/C=C/c2ccc(S(=O)(=O)N3CCOCC3)cc2)cc1	-10.1	-1.6	6.9%	1.1%	9.4%
CC1=NN(c2ccccc2)C(=O)/C1=C/N(C)C	4.5	15.3	-1.0%	0.0%	2.3%
CC1(C)NC(=O)N(CC(=O)Nc2ccc(-n3cnnn3)cc2)C1=O	47.1	-71.3*	10.5%	·	-30.7%
CCC(C)[C@@H](NC(=O)OC(C)(C)C)c1nnc(S(=O)(=O)Cc2cccc(C)c2)o1 (stereo not given in full)	-71.7*	?	9.4%	1.1%	14.4%
COc1ccc(NC(=O)COC(=O)CN2C(=O)NC(C)(C)C2=O)cc1	-2.1	3.4	10.6%	0.3%	-3.8%
COCCNC(=O)c1cn(C)c2ccc(S(=O)(=O)N3CCCC3)cc2c1=O	5.8	-3.8	50.1µM*	4.9%	4.3%
O=C(CCN1C(=O)c2cccc3cccc(c23)C1=O)N1CCOCC1	7.9	-1.6	-8.1%	10.8%	15.6%[15.4 µM]
COc1ccc(-c2cc(C(=O)Nc3c(C(=O)c4ccc(C)c(F)c4)oc4ccccc34)no2)cc1	·	-8.5	·	?	·
CCC(C)n1c(=N)c(C(=O)NC2CCCCC2)cc2c(=O)n3cc(C)ccc3nc21 (stereo not given)	·	·	·	-1.0%	·
CNC(=O)C1CCC(Cn2c(=O)c3sccc3n(CC(=O)NCc3ccc(C)cc3)c2=O)CC1 (stereo not given)	·	-16.1	·	0.7%	·
Clc1ccc(CN2CCc3c([nH]c4ccccc34)C2)cc1Cl	-9.3	-64.3*	-1.4%	0.5%	-58.8%
CCCS(=O)(=O)N1CCC(N2CCN(Cc3ccc(F)cc3)C(=O)C2=O)CC1	·	-12.8	·	3.9%	·
N#CCC(=O)NN	·	-3.8	·	·	·
COc1cc(C2c3c(oc4ccccc4c3=O)C(=O)N2c2nccs2)ccc1O (stereo not given)	-3.0	-105.0*	1.7%	0.0%	-41.1%[15.4 µM]
O=C(Nc1ccc(OC(F)F)c(Cl)c1)c1cccc(OC(F)F)c1	-24.2	-20.9	39.8µM*	0.4%	12.2%
CC(=O)c1cccc(NS(=O)(=O)c2ccc(N/C=C/C(=O)c3ccc(F)cc3)cc2)c1	-73.5*	-6.8	?	0.9%	-2.0%[15.4 µM]
SMILES	TSHR antag	RXFP1 antag	gsp antagonist	RXFP1 agonist	gsp ag
CCS(=O)(=O)c1ncc(Cl)c(C(=O)Nc2ccc(C)cc2)n1	-39.0	-78.3*	?	0.7%	4.8%
Cc1ccc(C(=O)Nc2ccccc2C(=O)O)cc1S(=O)(=O)N1CCCCCC1	·	-102.4*	·	-0.2%	·
Cc1noc(NS(=O)(=O)c2ccc(NC(=O)CSc3n[nH]c(-c4ccccc4)n3)cc2)c1C	-2.1	6.9	10.8%	1.7%	-10.4%
CCOc1cc(/C=N/NC(=O)c2ccccc2OCc2ccc(F)cc2)ccc1O	-16.1	5.0	35.5µM*	-2.6%	?
NS(=O)(=O)c1ccc(CCNC(=O)c2cc3ccccc3s2)cc1	-102.5*	-18.2	-10.2%	15.8%	-6.0%[15.4 µM]
CCOC(=O)N1CCN(c2ncnc3nc[nH]c23)CC1	-6.4	·	-1.2%	6.5%	20µM*
ON=C(c1ccccc1)c1ccc2c3c(cccc13)CC2	·	-105.6*	·	·	3.6%
Cc1ccccc1/C=N/Nc1nc2ccccc2[nH]1	-8.3	-12.3	-8.0%	0.2%	1.9%
Cc1ccc(Nc2nc3nonc3[nH]c2=O)cc1C	-29.6	-12.9	-22.0%	0.2%	-22.6%
COc1cc(CC(=O)OCC(=O)Nc2cc([N+](=O)[O-])ccc2Cl)cc(OC)c1OC	0.9	-2.4	-14.5%	4.4%	-16.9%
CC1=NN(c2ccccc2)C(=O)/C1=C\C=C\c1ccccc1	-4.9	-62.8*	-7.6%	1.6%	14.9%[15.4 µM]
O=C(CO)[C@@H](O)[C@H](O)[C@@H](O)CO	·	-3.0	·	·	·
O=C(NNC(=S)Nc1ccccc1)c1cc(-c2cccnc2)nc2ccccc12	-16.8	-60.7*	-17.5%	2.2%	1.0%[15.4 µM]
CCCc1cnc2c(c1SCC(=O)N(C)c1ccccc1)c(=O)n(C)c(=O)n2C	·	5.4	·	3.3%	·
COc1ccc(OCC(=O)Nc2ccc(S(=O)(=O)Nc3nc(C)cc(C)n3)cc2)cc1	5.6	6.1	-9.9%	1.7%	?
CCc1cc2cc(C(=O)Nc3ccc(F)cc3)sc2s1	-1.7	9.8	30.8%	?	?
CC1Cc2cc(/C(O)=C3/C(=O)C(=O)N(CCN4CCOCC4)C3c3cccc(Cl)c3)ccc2O1 (stereo not given)	8.4	18.6	-0.7%	22.4%	?
Cc1[nH]c(=S)c(C#N)c(C)c1C(=O)Nc1ccccc1	-4.9	-6.3	9.9%	3.2%	?
CC(=O)c1ccc2c3c(cccc13)CC2	0.8	-6.6	-3.1%	0.9%	-54.0%
CCOc1ccc(-c2cc(C(=O)Oc3ccc(C#N)cc3)no2)cc1	·	-23.9	·	2.6%	·
O=C(COC(=O)c1ccccc1)Nc1ncc([N+](=O)[O-])s1	-26.4	-3.4	-5.6%	·	-1.1%[15.4 µM]
CN(CCOc1ccc(Cl)cc1)C(=O)c1cc(-c2ccco2)nc2ccccc12	-19.6	-69.6*	?	2.6%	-3.1%
CN1CCc2c(sc(NC(=O)CS(=O)(=O)c3ccccc3)c2C(N)=O)C1	0.4	-62.7*	?	0.0%	0.2%[15.4 µM]
O=C(c1ccc(-c2ccccc2)cc1)c1ccc([N+](=O)[O-])cc1	-1.6	·	·	6.4%	·
Cc1ccc(CN(Cc2ccco2)C(=O)COc2ccc(Cl)cc2)o1	·	-68.9*	·	-0.7%	·
O=C(C1CC1)N1N=C(c2ccncc2)CC1(O)C(F)(F)F (stereo not given)	-0.2	-62.5*	-1.4%	0.0%	-19.6%
Cc1ccc(F)cc1CNC(=O)c1cc(COc2ccc3ncccc3c2)on1	-48.0	4.5	?	1.2%	-42.2%
